# Screening results as filed in PubChem BioAssay.
# Hits are enriched below; roughly 17% of the tested compounds scored in any of these assays.
# DT40 TDP1 no CPT: qHTS for Inhibitors of human tyrosyl-DNA phosphodiesterase 1 (TDP1): qHTS in cells in absence of CPT. DT40 Tdp1-/- hTDP1 cells, no CPT, ATP luminescence, 48 h. Potency, µM (top dose mostly 46.2 µM), for inactives: at the highest dose activity change, negative = growth inhibition, most hits filed as inhibitors. 420,000 tested, 15% active; note: % is set by controls: 0 for no effect and ±100 for the full control effect; nearly all actives have a fitted effect of over 55% in size
#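 Chicken DT40 Tdp1-/- cells stably complemented with human TDP1 were seeded at 400 cells/well with DMSO in place of 20 nM camptothecin. After compound pinning, cells grew at least 48 hr at 37 °C; viability read by CellTiter-Glo luminescence.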
# TGFb inhibitor: inhibitors of TGF-b signaling; Potency, µM (highest dose often 46.1 µM), for the others: at the highest dose activity, negative = inhibition, most hits filed as inhibitors; HepG2 CAGA-GFP TGF-b/SMAD3 reporter, GFP fluorescence, 18 h; TGF-beta stimulated, 500 pg/mL final; 410,000 tested, 1.2% active; note: % is set by controls: 0 for no effect and ±100 for the full control effect; nearly all actives have a fitted effect of over 65% in size
#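 GFP signal (ex488/em500-530) from TGF-beta-stimulated HEPG2 CAGA-GFP cells, 500 pg/mL final, 18 h at 37 degrees C in DMEM plus 1% FBS, normalized to unstimulated and DMSO-stimulated controls.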
# TDP1 cell CPT: growth inhibition of DT40 Tdp1-/-;hTDP1 cells with camptothecin (screen for TDP1 inhibitors) | Potency, µM (titrated, usually from 46.2 µM), for inactives: at the highest dose activity change, negative = growth inhibition, usual class: inhibitors | chicken DT40 Tdp1-/-;hTDP1 cells + 20 nM CPT, ATP luminescence, 48 h | 420,000 tested, 12% active; note: % is set by controls: 0 for no effect and ±100 for the full control effect; nearly all actives have a fitted effect of over 55% in size
#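 Chicken DT40 Tdp1-/- cells complemented with human TDP1, 400 cells/well, exposed to compounds plus 20 nM camptothecin for at least 48 h at 37 C; viability read as ATP content by CellTiter-Glo luminescence.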
# HepG2 tox: HepG2 cytotoxicity, counter-screen for TGF-b inhibitors | Potency, µM (titrated, usually from 46.1 µM), for the others: at the highest dose activity change, negative = cytotoxicity, most hits filed as cytotoxic | HepG2 CAGA-GFP viability, ATP luminescence, 18 h | 410,000 tested, 0.76% active
#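 CellTiter-Glo luminescence gave cytotoxicity after 18 hours at 37 degrees C. The cells were HepG2 CAGA-GFP in 1% FBS DMEM, stimulated with 500 pg/mL TGF-beta after compound addition. %Activity was normalised to no-cell wells (complete cell-killing) and DMSO (no toxicity), and curves were fitted and classified.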
# HT1080 IDH1KD tx: kills HT-1080 cells with IDH1 knockdown | HT-1080 IDH1 knockdown viability, ATP luminescence, 48 h | Potency, µM (highest dose often 46.1 µM), without a hit: at the top dose activity, negative = toxicity, most hits filed as cytotoxic | 360,000 tested, 2% active | AID 686971;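 note: 0% = DMSO wells and -100% = cell-free medium wells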
#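 Knockdown cells (IDH1KD HT-1080) received compounds 2 h after plating at 750 cells/well and were kept 48 h at 37 °C in 5% FBS RPMI. A CellTiter-Glo luminescence read gave % activity for curve fitting.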
# HT1080NT lethal: kills 2HG-producing HT-1080-NT fibrosarcoma cells; HT-1080-NT fibrosarcoma viability, CellTiter-Glo ATP luminescence, 48 h; Potency, µM (top dose mostly 46.1 µM), inactives show at the highest dose activity, negative = less viability, hits mostly cytotoxic; 360,000 tested, 1.6% active;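 note: NT is the 2HG producing partner of a matched IDH1 knockdown line; 0% = DMSO-treated cells and -100% = media-only wells without cells; nearly all actives have a fitted effect of over 55% in size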
#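 Viability of the 2HG-overproducing fibrosarcoma line after 48 hours of compound exposure at 37 degrees C was determined by luminescence with CellTiter-Glo, and concentration-effect curves were then fitted and categorized.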
# * = called active by the depositor; u = inconclusive; x = no result shown. Calls come from the whole dose curve; as a rule, active = well fitted curve in the direction sought with a large enough effect; inconclusive = small, poorly fitted or top-dose-only effect, or another doubt; inactive = no such curve, though single readings can be large; an effect the other way counts as inactive or inconclusive. Potency is the fitted concentration of half-maximal effect.
SMILES,DT40 TDP1 no CPT,TGFb inhibitor,TDP1 cell CPT,HepG2 tox,HT1080 IDH1KD tx,HT1080NT lethal
CS(=O)(=O)c1ccc(Sc2nc3ccccc3[nH]2)c([N+](=O)[O-])c1,u,u,u,-3%,-4%,-1%
Cc1ccc(C(=O)NNC(=S)NC(=O)c2ccc(Cl)cc2)cc1,u,16%,16µM*,-32%,u,-28%
O=C1CSC(=Nc2ccc(Cl)cc2)N1,2%,12%,7%,4%,6%,10%
Cc1c(Cl)cccc1NC(=O)c1cnc2sc(N3CCOCC3)nn2c1=O,u,-23%,-27%,-11%,x,x
C=CS(=O)(=O)N(Cc1ccccc1)[C@H](CO)CC(C)C,11µM*,-4%,10µM*,-34%,-4%,-13%
COc1ccc(NC(=O)CN2CCN(C3c4ccccc4-c4ccccc43)CC2)c(OC)c1,26µM*,-7%,u,-9%,-21%,-12%
COCCCNC(=O)C(C#N)c1nc2ccccc2nc1N1CCN(Cc2ccccc2)CC1 (stereo not drawn),u,23%,23µM*,-1%,6%,-4%
CCn1cc(S(=O)(=O)c2cccc(Cl)c2)c(=O)c2cc(F)c(N3CCN(c4ccccc4)CC3)cc21,-18%,6%,-5%,17%,x,x
CC1CCN(CCCNC(=O)C2CCCN(c3ncnc4c3nc3n4CCCCC3)C2)CC1 (stereo not drawn),-14%,-2%,-5%,-4%,3%,-2%
Cc1c(CC(=O)NCCC(C)C)c(=O)oc2cc3c(cc12)CCC(C)(C)O3,21µM*,0%,-13%,-2%,11%,11%
Cc1nnc(NC(=O)CC(CN(C)S(=O)(=O)c2ccccc2)c2ccccc2)s1 (stereo not drawn),-21%,-1%,-14%,-5%,5%,2%
Cc1cc(NC(=O)CCCN2C(=O)c3cccnc3C2=O)no1,26µM*,19%,21µM*,-68%,u,0%
CC(C)C(NS(=O)(=O)c1ccc2c(c1)oc(=O)n2C)C(=O)NCc1ccccc1 (stereo not drawn),2%,-3%,-13%,-3%,x,x
CC1CCc2c(sc(NC(=O)CCc3nc4ccccc4c(=O)[nH]3)c2C#N)C1 (stereo not drawn),18µM*,10%,16µM*,-1%,1%,0%
CCOC(=O)c1c(NC(=O)CSc2nnc3c(Cl)cc(Cl)cn23)sc2c1CCC2,u,3%,u,-28%,16%,6%
Cc1cccc(NC(=O)c2nc[nH]c2C(=O)Nc2cc(Br)ccc2F)c1,8.2µM*,14%,13µM*,-13%,2%,11%
COc1ccc(NC(=O)c2cc(C3CCCCN3S(C)(=O)=O)on2)c(C)c1 (stereo not drawn),-4%,2%,-11%,-10%,u,13%
Cc1nc2cc(NC(=O)C3CC34CCN(Cc3ccc(O)c(Cl)c3)CC4)ccc2s1 (stereo not drawn),-13%,x,6%,x,x,x
CCOc1ccc(-n2c(SCC(=O)NC3CCCCC3)nc3c([nH]c4ccccc43)c2=O)cc1,u,-5%,u,9%,x,x
Cc1nnc(N2CCC(C(=O)NCc3cccc(Cl)c3)CC2)c2nn(-c3ccccc3)c(C)c12,u,11µM*,u,-73%,x,x
C/C(=N\NC(=O)c1ccc(-n2cnnn2)cc1)c1ccc(C)cc1,-6%,1%,-3%,-24%,3%,-1%
